Data from PubChem BioAssay AID1981 (Southern Research Specialized Biocontainment Screening …, 2009).
Hit rate of the full screen: of about 2,200 compounds, about 480 (22%) were called active. No rule for the calls is given here. A selection follows. Results with a measured potency or affinity are listed apart.

Test: S. Typhimurium GFP fluorescence modified counterscreen for PhoP regulon inhibitor project dose response (AID 1981)
Settings: 4 h; series mostly up to 150 µM
For `Cc1ccc(NC(NC(=O)c2ccccn2)C(Cl)(Cl)Cl)cc1` (stereo unspecified), the outcome was “inactive”. With `O=C(NCc1ccco1)c1cccc(Nc2nc3ccc(Br)cc3[nH]2)c1` the outcome was “inactive”. For `O=C(NC(=S)N1CCN(c2c(Cl)cccc2[N+](=O)[O-])CC1)c1cccs1`, the outcome was “inactive”. In the case of `COc1ccc(/C=N/NC(=O)c2ccc3c(c2)OCCO3)cc1[N+](=O)[O-]`, the outcome is reported as “inactive”. With `Cc1ccc(C(=O)N/N=C/c2ccc([N+](=O)[O-])s2)cc1` the outcome was “inactive”. In the case of `O=C(Nc1cnn(Cc2ccc(F)cc2)c1)c1cnccn1`, the outcome is reported as “inactive”. In the case of `Cc1ccccc1-n1nnnc1Sc1nnnn1-c1ccccc1`, the outcome is reported as “inactive”. For `O=C1c2ccccc2C(=O)N1CCc1csc(-c2cccc(Cl)c2)n1`, the outcome was “inactive”. For `O=C(COC(=O)/C=C/c1ccco1)Nc1cccc([N+](=O)[O-])c1`, the outcome was “inactive”. With `CCOc1ccc2c(c1)nc(SCC(=O)c1ccc(Br)s1)n2C` the outcome was “inactive”. With `CC(=O)Nc1c(O)nc(SCC(=O)N2CCN(c3ccc(F)cc3)CC2)[nH]c1=O` the outcome was “inactive”. With `Cc1c(Cl)cccc1NC(=O)CSCC(N)=O` the outcome was “inactive”. In the case of `CSCC[C@H](NC(=O)Nc1ccc(C)cc1)C(=O)O`, the outcome is reported as “inactive”. For `N#Cc1c(N)nc(SCC(=O)NC2CCCCC2)c(C#N)c1-c1ccc(Cl)cc1`, the outcome was “inactive”. In the case of `N=c1c2c(n(Cc3ccc(Br)cc3)c3c1CCC3)CCCC2`, the outcome is reported as “inactive”. For `CCCCn1c(NCCO)nc2ccccc21`, the outcome was “inactive”. With `CCCCCCCCn1c2c(c(=N)c3c1CCC3)CCCC2` the outcome was “inactive”. In the case of `CCCCn1c(=N)n(CC(=O)C(C)(C)C)c2ccccc21`, the outcome is reported as “inactive”. For `CCCCC1CCC(C(=O)Nc2ccccc2)CC1` (stereo unspecified), the outcome was “inactive”. In the case of `COC(=O)C(C)N1C(=O)S/C(=C\c2cc(C)n(-c3ccccn3)c2C)C1=O` (stereo unspecified), the outcome is reported as “inactive”. With `Cc1ccc2nc(-c3ccc(Br)o3)oc(=O)c2c1` the outcome was “inactive”. In the case of `O=C1N=c2ccccc2=C1c1[nH]c(=S)[nH]c1O`, the outcome is reported as “inactive”. For `O=C1c2ccccc2-c2onc3ccc(NCc4ccco4)c1c23`, the outcome was “inactive”. With `CCn1c(=N)n(CC(O)c2ccccc2)c2ccccc21` (stereo unspecified) the outcome was “inactive”. In the case of `Cc1ccc(/C=C/c2ccc(=O)n(Cc3ccccc3Cl)n2)cc1`, the outcome is reported as “inactive”. With `[O-]/[N+](=C\c1ccncc1)c1ccccc1` the outcome was “inactive”. For `CCCn1c(NCCO)nc2ccccc21`, the outcome was “inactive”. In the case of `c1csc(C2Nc3cccc4cccc(c34)N2)c1`, the outcome is reported as “inactive”. With `Brc1ccc(NC2=Nc3ccccc3CC2)cc1` the outcome was “inactive”. With `O=C(Nc1cnn(Cc2ccc(Cl)cc2Cl)c1)c1noc2c1CCCC2` the outcome was “inactive”. With `Cc1cccc(-n2c(SCC(N)=O)nc3c(c2=O)C2(CCCC2)Cc2ccccc2-3)c1` the outcome was “inactive”. For `COC(=O)c1sccc1NC(=O)c1csc2c1CCCC2`, the outcome was “inactive”. In the case of `Oc1ccccc1CN1CCCN(Cc2ccccc2O)C1`, the outcome is reported as “inactive”. For `COc1ccc(NC(=O)CN2CCCCC2)c([N+](=O)[O-])c1`, the outcome was “inactive”. In the case of `CC(C)Cc1oc(C(=O)O)cc1CN1CCOCC1`, the outcome is reported as “inactive”. In the case of `Cc1ccc(Oc2ccc3c(c2)C(=O)N(c2ccc(S(=O)(=O)Nc4nccs4)cc2)C3=O)cc1`, the outcome is reported as “inactive”. For `COc1cc(OC)cc(C(=O)N[C@H](C(=O)OCC(=O)Nc2ccc(C(N)=O)cc2)C(C)C)c1`, the outcome was “inactive”. In the case of `COc1ccccc1-n1c(SCc2cc(=O)oc3cc(O)ccc23)nc2ccccc2c1=O`, the outcome is reported as “inactive”. In the case of `COc1cccc(C2C3=C(Nc4[nH]n(-c5ccccc5)c(=O)c42)c2ccccc2C3=O)c1` (stereo unspecified), the outcome is reported as “inactive”. In the case of `CC(C)Oc1cccc(C(=O)NC(=S)Nc2ccccc2)c1`, the outcome is reported as “inactive”. For `CC(CO)(CO)NCc1ccc(-c2ccccc2)cc1`, the outcome was “inactive”. In the case of `Cc1cc(C(=O)NCc2ccco2)no1`, the outcome is reported as “inactive”. In the case of `Cc1cc(SCC(N)=O)nc(SCC(=O)c2ccccc2)n1`, the outcome is reported as “inactive”. For `COc1ccccc1NS(=O)(=O)c1cccc(C(=O)N/N=C/c2c(C)nn(-c3ccccc3)c2N2CCCC2)c1`, the outcome was “inactive”. In the case of `CCC(C)n1c(O)c(C(c2ccccn2)c2c(O)n(C(C)CC)c(=S)[nH]c2=O)c(=O)[nH]c1=S` (stereo unspecified), the outcome is reported as “inactive”. With `Cn1c(=O)c(=O)n(C)c2cc(S(=O)(=O)Nc3ccc4c(c3)OCCO4)ccc21` the outcome was “inactive”. In the case of `Cc1ccc(N(CC(=O)Nc2cccc(C)c2)S(=O)(=O)c2cccc3nonc23)cc1`, the outcome is reported as “inactive”. For `Nc1cc(N2CCCCC2)c(Cl)cc1[N+](=O)[O-]`, the outcome was “inactive”. In the case of `CCOc1ccc(-c2noc(CCCC(N)=O)n2)cc1OC`, the outcome is reported as “inactive”. In the case of `CCOc1ccc(/C=C/C(=O)Nc2ccc(OC)cc2[N+](=O)[O-])cc1`, the outcome is reported as “inactive”. With `Nc1ccc(N(c2ccccc2)c2ccc(N)cc2)cc1` the outcome was “inactive”. With `Cc1ccccc1C(=O)N(C)Cc1ccccc1` the outcome was “inactive”. For `CCC(CC)c1nnc(NC(=O)Oc2ccccc2)s1`, the outcome was “inactive”. For `CCOCc1nnc(NC(=O)COC)s1`, the outcome was “inactive”. For `Cc1cc(C=O)c(C)n1-c1ccc(Oc2ccc([N+](=O)[O-])cn2)cc1`, the outcome was “inactive”. With `CCCn1nnc(NC(=O)c2ccc(Br)o2)n1` the outcome was “inactive”. With `Brc1cccc(CNCc2cccs2)c1` the outcome was “inactive”. For `c1ccc2c(CCNCc3ccc4c(c3)OCO4)c[nH]c2c1`, the outcome was “inactive”. With `COc1cc(CNCc2cccs2)cc(Br)c1OC` the outcome was “inactive”. For `COc1ccc(CCNC(=S)Nc2cccc3ccccc23)cc1`, the outcome was “inactive”. With `Fc1ccc(CCNCc2cccc(Cl)c2)cc1` the outcome was “inactive”. For `COc1ccccc1CNc1nc2nc(C)c(C)c(=O)n2[nH]1`, the outcome was “inactive”. In the case of `CCN(C(=O)COc1cc(=O)n(CC)c2ccccc12)c1cccc(Cl)c1`, the outcome is reported as “inactive”. For `CCN(CC)S(=O)(=O)c1ccc2c(c1)nc(SCC(=O)N1CCOCC1)n2-c1ccccc1OC`, the outcome was “inactive”. With `O=c1ccc2ccc(Oc3ccc([N+](=O)[O-])cc3[N+](=O)[O-])cc2o1` the outcome was “inactive”. In the case of `O=C(CCN1CCc2ccccc2C1)Nc1ccccc1F`, the outcome is reported as “inactive”. In the case of `CCCc1nc2c(o1)CC(CC(C)SCC)CC2=O` (stereo unspecified), the outcome is reported as “inactive”. In the case of `COc1ccc(S(=O)(=O)Nc2ccc(F)c(F)c2)cc1Cl`, the outcome is reported as “inactive”. For `S=C(NCc1cccnc1)Nc1ccc(Cl)c(Cl)c1`, the outcome was “inactive”. For `CCc1cccc(C)c1NC(=S)NCc1cccn1C`, the outcome was “inactive”. With `COC(=O)C1=C(CSc2nc3ccccc3o2)NC(=O)NC1c1cc(C)ccc1C` (stereo unspecified) the outcome was “inactive”. For `CCn1c(SCc2nc3scc(-c4ccccc4)c3c(=O)[nH]2)nnc1-c1cccs1`, the outcome was “inactive”. For `COc1ccc2c(c1)OC1=C(C(=O)CCC1)C2C1=C(O)CCCC1=O` (stereo unspecified), the outcome was “inactive”. With `CC(=O)Nc1cccc(-c2csc(Nc3ccccn3)n2)c1` the outcome was “inactive”. For `O=C(NNc1nc(-c2ccccc2)cs1)c1ccccc1`, the outcome was “inactive”. With `c1ccc(CN2CCN(c3nc(-c4ccccc4)nc(-n4ccnc4)n3)CC2)cc1` the outcome was “inactive”. For `C#CCOc1ccc(/C=N/O)cc1Cl`, the outcome was “inactive”. For `Cc1ccc(-c2csc(=S)n2CC(=O)OCC(=O)NCc2ccco2)cc1`, the outcome was “inactive”. With `N#Cc1ccc(C(c2nnnn2CCc2ccccc2)N2CCCCCC2)cc1` (stereo unspecified) the outcome was “inactive”. For `Cc1ccc(S(=O)(=O)NNC(=O)c2ccc(O)cc2)cc1`, the outcome was “inactive”. In the case of `CC1(C)SC(=S)N(NC(=O)Nc2ccccc2)C1N(O)C(=O)Nc1ccccc1` (stereo unspecified), the outcome is reported as “inactive”. For `O=C(CCN1CCCCC1)NCC1OCCc2ccccc21` (stereo unspecified), the outcome was “inactive”. In the case of `S=C(Nc1cccc(Cl)c1)Nc1cccc2cnccc12`, the outcome is reported as “inactive”. With `CCc1nc2cc(Cl)c(Cl)cc2[nH]1` the outcome was “inactive”. For `Cc1cccc(N2CCN(CC(=O)Nc3nccs3)CC2)c1C`, the outcome was “inactive”. For `CCCOC(=O)Oc1ccc2c(=O)c(Oc3cc(C)cc(C)c3)coc2c1`, the outcome was “inactive”. In the case of `COC(=O)c1ccccc1Oc1cnc2ccccc2n1`, the outcome is reported as “inactive”. For `CCOC(=O)c1c(/N=C/c2ccc(O)cc2O)sc2c1CCC2`, the outcome was “inactive”. For `Cc1cccc(Nc2ncccc2C(=O)NCc2cccs2)c1C`, the outcome was “inactive”. In the case of `Cc1ccccc1NC(=O)c1sc2nc3c(c(-c4ccco4)c2c1N)CCC3`, the outcome is reported as “inactive”. For `O=C(Nc1nc2cc3c(cc2s1)OCO3)C1=COCCO1`, the outcome was “inactive”. With `N#Cc1c(NC(=O)c2cnccn2)sc2c1CCCC2` the outcome was “inactive”. In the case of `COc1ccc(/C=C/C(=O)NC(=S)NNC(=O)c2cnccn2)cc1`, the outcome is reported as “inactive”. In the case of `COc1ccc(N2CCN(C(=O)CN(c3cccc(Br)c3)S(C)(=O)=O)CC2)cc1`, the outcome is reported as “inactive”. For `NC(=O)CCc1c[nH]c2ccccc12`, the outcome was “inactive”. For `CCc1nc(SCC(=O)N2CCCc3ccccc32)c2oc3ccccc3c2n1`, the outcome was “inactive”. In the case of `O=C(Nc1ccc(S(=O)(=O)N2CCCC2)cc1)c1ccc(CN2CCc3ccccc3C2)cc1`, the outcome is reported as “inactive”. In the case of `Cc1ccc2c(c1)[nH]c1c(N3CCN(Cc4ccccc4)CC3)ncnc12`, the outcome is reported as “inactive”. With `O=C(CN1CCN(Cc2ccccc2)CC1)c1c[nH]c2ccccc12` the outcome was “inactive”. In the case of `O=C(CCCOc1ccccc1)N1CCCc2ccccc21`, the outcome is reported as “inactive”. In the case of `CC1CC(C)CN(CCCNC(=O)C2CCC(=O)N2C2CCCC2)C1` (stereo unspecified), the outcome is reported as “inactive”. With `CCc1ccc(NC(=O)c2noc3c2CCc2ccccc2-3)cc1` the outcome was “inactive”. In the case of `CCSc1nnc(NC(=O)Cc2cccc(OC)c2)s1`, the outcome is reported as “inactive”. With `Nn1c(COc2cccc(Br)c2)nnc1SCC(=O)N1CCc2ccccc2C1` the outcome was “inactive”. With `CCCc1cc(=O)oc2cc(OCC(=O)N3CCc4ccccc43)ccc12` the outcome was “inactive”. With `O=[N+]([O-])c1cccc(CN(CCO)Cc2ccccc2)c1` the outcome was “inactive”. In the case of `COCCNC(=O)c1ccccc1NS(=O)(=O)c1ccc(Br)s1`, the outcome is reported as “inactive”. For `CCOc1ccc(OCc2ccc(C(=O)N3CCc4ccccc4C3)o2)cc1`, the outcome was “inactive”. With `O=C(OCc1nnc(-c2ccccc2)o1)c1ccc(S(=O)(=O)NCc2ccco2)cc1` the outcome was “inactive”. With `COc1ccc(Cl)cc1NC(=O)C(C)OC(=O)c1ccc(NS(=O)(=O)c2ccc3[nH]c(=O)[nH]c3c2)cc1` (stereo unspecified) the outcome was “inactive”. For `O=C(C(=O)N1CCc2ccccc2C1)N1CCc2ccccc2C1`, the outcome was “inactive”. For `c1ccc2c(c1)CCN(c1ncnc3c1[nH]c1ccccc13)C2`, the outcome was “inactive”. For `CC(C)(C)c1ccc(C(=O)NC(=S)NCc2cccnc2)cc1`, the outcome was “inactive”. For `CCn1c2ccccc2c2cc(NC(=O)C(C)Oc3ccccc3)ccc21` (stereo unspecified), the outcome was “inactive”. For `O=C(NCc1cn2ccsc2n1)Nc1ccc(Cl)cc1`, the outcome was “inactive”. For `O=Cc1cn(Cc2ccccc2[N+](=O)[O-])c2ccccc12`, the outcome was “inactive”.
